Screening data from PubChem BioAssay.
EWS-Fli inh: EWS/Fli-driven NR0B1 reporter inhibitors, primary screen, A673 cells, NR0B1 luciferase, luminescence, MLPCN library; inhibition, % at 12.6 µM; viability-normalised; AID 651661, 2012; 350,000 compounds, 0.67% hits;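 active = mean inhibition of at least 50% after viability correction, with every replicate also passing that limit; inconclusive = mean reaches 50% but only one of two replicates passes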;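 also: firefly luciferase signal divided by Alamar Blue viability fluorescence both relative to DMSO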
TROY signal inh: inhibitors of TROY-driven NF-kB signaling, primary screen, Q293 LMP1-TROYcd cells, NF-kB luciferase, uHTS; Q293 LMP1-TROYcd NF-kB luciferase reporter, 4 h; inhibition, % at 10 µM; 360,000 compounds, 0.98% hits; AID 1347056, 2019;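 active = compounds whose plate-normalised and pattern-corrected inhibition of the luciferase reporter signal at the single screening dose is 50% or more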
TWEAK-Fn14 inh: inhibitors of TWEAK-Fn14 signaling, primary screen, luciferase reporter cells, uHTS; TWEAK-stimulated Fn14 reporter cells, luciferase luminescence, 8 h; inhibition, % at 10 µM; AID 1159606, 2016; 360,000 compounds, 2% hits; in the data active = inhibition above about 50%
LGR2 antag: inhibitors of bursicon-induced LGR2 CRE-luciferase signal, primary screen, cell-based, HEK293, CRE-luciferase reporter, bursicon stimulation; Drosophila bursicon receptor LGR2 (rickets); bursicon-stimulated, 4 h; inhibition, % at 9.99 µM; 380,000 compounds, 0.35% hits;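 active = drop in luminescence signal, shown as inhibition above about 50% in the replicate tests, limit read from the data, passing the limit was not always enough; inconclusive = probably only some replicates passing the limit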;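 also: agonist challenge used bursicon conditioned medium at about half maximal strength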
PAX8 inh HTS: inhibitors of PAX8-driven TPO luciferase reporter, primary screen, RMG-I cells, single concentration | SteadyGlo, 24 h | AID 652154, 2013 | 360,000 compounds, 1.2% hits | inhibition, % at 12.6 µM;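 active = mean replicate inhibition at least 60% with every replicate also reaching 60%; inconclusive = only one of the two criteria is met; inactive = mean below 60% and not all replicates reaching 60%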;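 also: luciferase light reporting Pax8 driven TPO promoter activity; plate controls were median of neutral control wells for no effect and mitoxantrone controls for full effect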
Starred values were filed as active, the others as inactive; ? = inconclusive; nt = no result shown. A selection: hits, their analogues and other compounds. The true share with any hit is near 2.8%.

SMILES	EWS-Fli inh	TROY signal inh	TWEAK-Fn14 inh	LGR2 antag	PAX8 inh HTS
CCCN(C)C[C@H]1OCCCC[C@@H](C)Oc2ccc(NC(=O)c3ccccc3)cc2C(=O)N([C@@H](C)CO)C[C@H]1C	-3.8	nt	nt	4.4	-11.5
C[C@H]1CN([C@@H](C)CO)C(=O)c2cccc(NC(=O)c3ccc(-c4nccs4)cc3)c2O[C@H]1CN(C)Cc1ccc(Cl)c(Cl)c1	10.3	nt	nt	6.0	nt
Cc1ccc(Cc2cnc(NC(=O)c3ccco3)s2)cc1	nt	34.7	57.8*	nt	nt
CCOC(=O)c1c(NC(=O)/C=C/C(=O)O)sc(C)c1-c1ccc(C(C)(C)C)cc1	23.8	89.8*	98.3*	29.9	17.8
CC(C)Cn1c(C(C)C)nc([N+](=O)[O-])c1S(=O)(=O)c1ccc(F)cc1	nt	11.9	50.2*	nt	59.8
c1ccc(-n2cnc3cc(NCc4ccncc4)ccc32)cc1	nt	37.8	45.2	nt	nt
CCCC(=O)NC(c1ccc(OC)c(OC)c1)c1cc(Cl)c2cccnc2c1O (stereo unspecified)	9.7	6.7	8.9	16.1	20.0
COc1ccc(NC(=O)c2nc(C)c(C3(C)CC(c4ccccc4)=NO3)s2)cc1 (stereo unspecified)	54.8*	33.9	6.8	7.9	43.6
Cc1ccc(S(=O)(=O)CCC(=O)c2ccc(F)cc2)cc1	nt	0.1	3.8	-10.4	95.5*
COC(=O)c1sccc1NC(=O)Nc1ccc(C)c(C)c1	nt	44.2	23.0	-109.1	-164.8
CC(=O)Oc1ccc(C(=O)NCCc2ccccc2)cc1	-7.6	17.5	59.6*	14.7	-70.2
O=C(C[C@@H]1C[C@@H]2c3cc(NC(=O)c4cccnc4)ccc3O[C@@H]2[C@@H](CO)O1)NC1CCCC1	-11.7	nt	nt	0.6	nt
CCC(=O)N[C@@H]1CC[C@H](CC(=O)NCCN2CCCCC2)O[C@H]1CO	2.5	nt	nt	7.0	-7.4
O=C(O)[C@H]1[C@H](CO)[C@H]2Cn3c(ccc(-c4cncnc4)c3=O)[C@H]2N1C(=O)C1CCCCC1	1.3	nt	nt	-13.9	-5.6
C[C@H]1CN([C@@H](C)CO)C(=O)c2cc(NC(=O)CCCN(C)C)ccc2O[C@H]1CN(C)Cc1ccc(C(F)(F)F)cc1	1.1	nt	nt	-8.7	-7.6
O=C(NC(NCc1cccnc1)C(Cl)(Cl)Cl)c1cccc2ccccc12 (stereo unspecified)	nt	-7.3	65.4*	-9.1	16.1
N#Cc1ccc(/C=N/N=C(N)N)cc1	nt	9.5	4.2	nt	-7.1
COCCNC(=O)C[C@H]1C[C@@H]2c3cc(NC(=O)COC)ccc3O[C@@H]2[C@@H](CO)O1	2.5	nt	nt	16.4	1.8
C[C@@H]1CN([C@H](C)CO)C(=O)c2cc(NC(=O)Nc3ccccc3)ccc2O[C@@H]1CN(C)S(=O)(=O)c1cn(C)cn1	-6.9	nt	nt	2.8	nt
C[C@@H]1CCCCO[C@@H](CN(C)Cc2ccccc2)[C@@H](C)CN([C@@H](C)CO)C(=O)c2cc(NS(=O)(=O)c3ccccc3)ccc2O1	7.5	nt	nt	7.7	2.6
O=C(C[C@@H]1CC[C@H]2[C@@H](COC[C@@H](O)CN2S(=O)(=O)c2ccccc2)O1)N1CCc2ccccc2C1	2.4	nt	nt	14.0	15.3
Cc1cc(C(F)(F)F)nn1CC(=O)N1CCCCC1C (stereo unspecified)	nt	nt	82.7*	nt	nt
Nc1c(S(=O)(=O)c2cccs2)c2nc3ccccc3nc2n1Cc1ccc2c(c1)OCO2	nt	15.1	41.5	nt	nt
CO[C@H]1CN(C)C(=O)c2ccc(NC(C)=O)cc2OC[C@H](C)N(Cc2ccccc2C(=O)O)C[C@H]1C	-2.5	nt	nt	-8.8	nt
CCOC(=O)NCc1ccc(CNC(=O)OCC)cc1	nt	nt	73.4*	nt	nt
SMILES	EWS-Fli inh	TROY signal inh	TWEAK-Fn14 inh	LGR2 antag	PAX8 inh HTS
NC(=S)NN=C1c2cc(OCCN3CCOCC3)ccc2-c2ccc(OCCN3CCOCC3)cc21	63.9*	75.1*	6.5	104.2*	58.8
O=C(Nc1nc2ccc(Cl)cc2s1)c1ccco1	nt	7.2	58.2*	nt	-132.4
COc1ccc(C2c3c(ncn(CCCO)c3=N)Oc3ccc4ccccc4c32)cc1 (stereo unspecified)	20.6	-8.0	-30.9	3.0	-9.5
CN(C)C(=O)c1cccc(-c2ccccc2[C@@H]2[C@@H](C#N)N(C(=O)C3CCCCC3)[C@@H]2CO)c1	1.0	nt	nt	-8.2	15.1
CCc1ccc(-c2csc(NC(=O)C3CC(=O)N(c4ccc5c(c4)OCCO5)C3)n2)cc1 (stereo unspecified)	8.4	48.0	74.7*	nt	45.8
COCCCNc1nnc(Cc2ccc(Cl)cc2)c(=O)[nH]1	58.4*	-10.9	35.1	15.8	16.3
C[C@@H]1CN([C@H](C)CO)S(=O)(=O)c2ccc(-c3cncnc3)cc2O[C@@H]1CN(C)C(=O)c1cccc(F)c1	1.1	nt	nt	-9.7	-2.2
C[C@H](CO)N1C[C@H](C)[C@H](CN(C)Cc2ccc(Oc3ccccc3)cc2)Oc2ccc(NC(=O)CCC(F)(F)F)cc2C1=O	9.5	nt	nt	-3.9	nt
COc1ccccc1NC(=O)c1ccc(NC(=O)c2cc3c(s2)CCC3)cc1	nt	30.7	58.7*	13.8	8.3
COc1ccc(C/C(C)=N/NC(=S)Nc2ccc(C(C)C)cc2)cc1	nt	-16.0	-29.9	-16.8	-2.6
COc1ccc(S(=O)(=O)N2CCCC(C(=O)NCc3ccco3)C2)cc1Cl (stereo unspecified)	nt	-7.7	86.2*	4.3	nt
COc1ccc(CN(C)C[C@H]2OCCCC[C@H](C)Oc3ccc(NC(=O)NC4CCCCC4)cc3C(=O)N([C@H](C)CO)C[C@@H]2C)cc1	4.8	nt	nt	-8.9	nt
CC(C)Nc1ncnc2ccc(Br)cc12	-8.4	33.8	78.1*	25.1	-22.7
CCC1=C(CC2NCCc3ccccc32)CC2c3cc(OC)c(OC)cc3CCN2C1 (stereo unspecified)	-0.8	35.6	41.2	70.5*	59.5
CN(C)C(=O)C[C@@H]1C[C@H]2c3cc(NS(=O)(=O)c4ccccc4)ccc3O[C@H]2[C@H](CO)O1	-3.6	nt	nt	5.0	nt
COc1ccc(-c2cc(C(F)(F)F)nc(S(=O)(=O)CCCC(=O)Nc3cccnc3Cl)n2)cc1OC	20.1	37.1	93.8*	?	71.5*
C[C@H](CO)N1C[C@H](C)[C@@H](CN(C)C(=O)NC2CCCCC2)Oc2cc(C#Cc3ccc(F)cc3)ccc2S1(=O)=O	5.5	nt	nt	41.9	82.2*
COCCn1c(C)cc(C(=O)CSc2n[nH]c(N)n2)c1C	nt	1.7	-4.9	nt	-18.3
COc1cc(/C=C2\SC(=O)N(Cc3ccc(Cl)cc3)C2=O)cc([N+](=O)[O-])c1O	4.8	55.0*	55.7*	4.2	10.3
COc1ccccc1NC(=O)c1c(Nc2ccccc2C)sc(C(=O)Nc2cccc(Cl)c2)c1N	26.2	22.1	85.7*	12.3	25.5
COc1ccc(C)cc1NC(=O)C1CCCN(S(=O)(=O)c2cccc3nonc23)C1 (stereo unspecified)	-2.0	5.0	-6.7	9.4	141.0*
O=C(/C=C/c1ccco1)N1CCN(S(=O)(=O)c2cccs2)CC1	-1.4	8.1	-2.9	-14.4	2.0
c1ccc2c(NCCCN3CCOCC3)c3ccccc3nc2c1	?	nt	nt	89.6*	22.4
COc1cc(C(=O)Nc2ccc3c(c2)Cc2ccccc2-3)cc(OC)c1OC	17.0	1.0	-1.3	nt	13.3
